The values that follow come from PubChem BioAssay.

For assay [1], the system named is Plasmodium falciparum Sir2 (PF13_0152, Sir2A). Briefly: Plasmodium falciparum Sir2A binding compounds – biochemical, small-molecule microarray, 635 nm fluorescence, primary screen (AID 1098).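 Also: score merges spot fluorescence intensity with its signal-to-noise ratio.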 The conditions noted are these: fluorescence 635 nm, higher = more signal.
Assay [2] in a line: probe aDKK1 binding to arrayed compounds – biochemical, biotinylated probe, 635/667 nm fluorescence, primary screen (AID 1099).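 Also: score merges 667nm spot fluorescence with signal to noise across triplicate slides.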 Particulars: small-molecule microarray, higher = more signal.
The nature of assay [3]: probe aCHRDL2 binding to arrayed compounds – biochemical, biotinylated probe, 635/667 nm fluorescence, primary screen (AID 1100). Particulars: small-molecule microarray, higher = more signal.
Assay [4] is described as follows: change in splice reporter luminescence, either direction, cell-based, HEK293, spliceosome inhibition project, primary screen (AID 1101).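 Also: HEK293 cells carrying a splicing-competent luciferase reporter gene; test concentration not given here.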 Particulars: HEK293 splicing luciferase reporter, 24 h, higher = more signal, called active from +8 up or from −8 down. On the technique in general: Reporter assays use an easily measured gene product as a stand-in for the process of interest.

The target of assay [5] is Fibroblast growth factor 10 (Homo sapiens) (UniProt O15520). Nature of the assay: compounds binding fibroblast growth factor 10 – biochemical, small-molecule microarray, 635 nm fluorescence, primary screen (AID 1102). Particulars: FGF10 binding, fluorescence 635 nm, higher = more signal.
Fibroblast growth factor 10 (Homo sapiens), sequence (O15520 whole entry, looked up): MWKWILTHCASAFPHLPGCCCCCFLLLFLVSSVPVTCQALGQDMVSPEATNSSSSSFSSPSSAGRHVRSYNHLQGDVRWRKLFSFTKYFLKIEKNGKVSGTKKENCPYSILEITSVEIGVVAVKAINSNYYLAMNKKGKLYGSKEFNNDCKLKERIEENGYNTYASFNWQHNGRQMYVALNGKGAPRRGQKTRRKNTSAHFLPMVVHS
Assay [6] concerns glycogen synthase kinase-3 (GSK3A per assay name; protocol says GSK3B). Nature of the assay: compounds binding glycogen synthase kinase-3 – biochemical, small-molecule microarray, 635 nm fluorescence, GSK3A, primary screen (AID 1103). Also: the record names both GSK3A and GSK3B. Particulars: fluorescence 635 nm, higher = more signal.
Assay [7] concerns the target Epidermal growth factor receptor (Homo sapiens) (UniProt P00533). Briefly: compounds binding epidermal growth factor receptor – biochemical, small-molecule microarray, 635 nm fluorescence, primary screen (AID 1104).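 Also: score merges 667 nm emission intensity with spot signal to noise over triplicate slides.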 Particulars: EGFR binding, higher = more signal.
In assay [8] the target is Follistatin-related protein 3 (Homo sapiens) (UniProt O95633). Nature of the assay: compounds binding follistatin-related protein 3 – biochemical, small-molecule microarray, 635 nm fluorescence, primary screen (AID 1105).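 Also: score merges emission near 667 nm and signal to noise per printed spot across three slides.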 Particulars: FSTL3 binding, higher = more signal.
Follistatin-related protein 3 (Homo sapiens), sequence (O95633 whole entry, looked up): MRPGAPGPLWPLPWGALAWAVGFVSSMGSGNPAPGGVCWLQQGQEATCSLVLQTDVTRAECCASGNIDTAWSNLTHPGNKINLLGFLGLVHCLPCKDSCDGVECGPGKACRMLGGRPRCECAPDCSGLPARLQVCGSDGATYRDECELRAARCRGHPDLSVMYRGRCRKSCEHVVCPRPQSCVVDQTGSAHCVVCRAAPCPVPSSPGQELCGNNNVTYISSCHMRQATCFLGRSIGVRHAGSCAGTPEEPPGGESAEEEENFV
Assay [9] deals with Dickkopf-related protein 1 (Homo sapiens) (UniProt O94907). Nature of the assay: small molecules binding DKK1 protein – biochemical, small-molecule microarray, 635 nm fluorescence scan, primary screen (AID 1106).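 Also: score merges emission near 667 nm with signal to noise over three replicate slides.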 The conditions noted are these: higher = more signal.
Dickkopf-related protein 1 (Homo sapiens), sequence (O94907 whole entry, looked up): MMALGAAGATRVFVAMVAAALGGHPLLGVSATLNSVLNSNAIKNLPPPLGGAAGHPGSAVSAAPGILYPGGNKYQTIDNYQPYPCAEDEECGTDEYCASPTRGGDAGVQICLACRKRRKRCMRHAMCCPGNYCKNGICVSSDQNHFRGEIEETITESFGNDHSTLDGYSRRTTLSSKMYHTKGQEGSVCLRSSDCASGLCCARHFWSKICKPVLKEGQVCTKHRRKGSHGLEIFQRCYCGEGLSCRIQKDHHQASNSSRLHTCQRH
For assay [10], the system named is Inhibin beta A chain (activin A). Nature of the assay: small molecules binding activin A – biochemical, small-molecule microarray, 635 nm fluorescence scan, primary screen (AID 1107).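 Also: mouse activin A protein probed at 4.33 µg/mL on printed slides; score merges bound-protein fluorescence near 667 nm with spot signal-to-noise.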 Particulars: INHBA, higher = more signal.
Assay [11] deals with Human papillomavirus type 1a protein E7 (residues 44-93). Nature of the assay: small molecules binding HPV E7 44-93 – biochemical, small-molecule microarray, residues 44-93, 635 nm fluorescence, primary screen (AID 1108).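 Also: E7 fragment applied at 1 µg/mL in TBST for 1 h at 4 C; score combines spot fluorescence with its signal to noise ratio.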 The conditions noted are these: fluorescence 635 nm, higher = more signal.
The nature of assay [12]: hepatitis C replication reporter changes, two-sided – Huh7 cells, luciferase reporter, HCV replication inhibitor project, primary screen (AID 1109).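 Also: huh7 hepatoma cells harbouring a luciferase neomycin HCV replicon reporter; luciferase luminescence as measure of HCV replicon replication; test concentration not given here.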 The conditions noted are these: Huh7 HCV replicon luciferase reporter, 48 h; higher = more signal.
The target in assay [13] is Left-right determination factor 2 (Homo sapiens) (UniProt O00292). Briefly: small molecules binding LEFTY2 protein – biochemical, small-molecule microarray, 635 nm fluorescence scan, primary screen (AID 1110). The conditions noted are these: higher = more signal.
Left-right determination factor 2 (Homo sapiens), sequence (O00292 whole entry, looked up): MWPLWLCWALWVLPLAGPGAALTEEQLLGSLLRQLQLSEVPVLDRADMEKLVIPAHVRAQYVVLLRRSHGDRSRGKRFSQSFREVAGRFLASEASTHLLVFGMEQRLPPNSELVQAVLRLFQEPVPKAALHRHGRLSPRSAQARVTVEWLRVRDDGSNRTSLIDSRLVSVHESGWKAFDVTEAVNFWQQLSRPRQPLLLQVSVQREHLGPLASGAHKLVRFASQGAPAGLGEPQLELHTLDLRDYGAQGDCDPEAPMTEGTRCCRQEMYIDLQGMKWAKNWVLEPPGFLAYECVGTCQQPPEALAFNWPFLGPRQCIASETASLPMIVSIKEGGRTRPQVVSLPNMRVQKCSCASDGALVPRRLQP
Assay [14] deals with Calmodulin-1 (Homo sapiens) (UniProt P0DP23). Briefly: small molecules binding calmodulin-1 with EGTA – biochemical, small-molecule microarray, Cy5-labelled CALM1, profiling panel (AID 1111).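 Also: labelled calmodulin applied in Tris saline Tween buffer holding calcium plus EGTA and DTT.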 The conditions noted are these: Cy5-CALM1 binding fluorescence, higher = more signal.
Assay [15] has the same target. Briefly: small molecules binding Ca-loaded calmodulin-1 – biochemical, small-molecule microarray, Cy5-labelled CALM1, plus calcium, artefact control for SMM control-protein annotation, profiling panel (AID 1112).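 Also: score merges spot fluorescence with signal to noise from triplicate slides.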 Particulars: Cy5-CALM1 binding fluorescence, higher = more signal.
A short description of assay [16]: probe aWnt5a binding to arrayed compounds – biochemical, biotinylated probe, 635/667 nm fluorescence, primary screen (AID 1113).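 Also: score merges 667 nm fluorescence intensity with signal-to-noise per printed feature.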 Particulars: small-molecule microarray, higher = more signal.
The nature of assay [17]: probe aShh binding to arrayed compounds – biochemical, biotinylated probe, 635/667 nm fluorescence, primary screen (AID 1114).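 Also: probe is biotin-labelled aShh protein from a stem cell growth factor screen; measures binding of labelled protein to compounds printed on the slide; score merges feature fluorescence at 667 nm with signal-to-noise.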 The conditions noted are these: small-molecule microarray, higher = more signal.
A short description of assay [18]: probe aNog binding to arrayed compounds – biochemical, biotinylated probe, 635/667 nm fluorescence, primary screen (AID 1115).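 Also: probe is biotinylated aNog protein used at 0.15 µg/mL for 1 h at 4 C; z-score combines 667 nm fluorescence of each spot with its signal to noise.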 The conditions noted are these: small-molecule microarray, higher = more signal.
Assay [19] deals with Torsin-1A-interacting protein 1 (Homo sapiens) (UniProt Q5JTV8). Briefly: compound microarray binding of lysate hLAP1 – cell lysate, small-molecule microarray, COS7 lysate, 635/667 nm fluorescence, primary screen (AID 1116). Particulars: 635 nm fluorescence, higher = more signal.
Torsin-1A-interacting protein 1 (Homo sapiens), sequence (Q5JTV8 whole entry, looked up): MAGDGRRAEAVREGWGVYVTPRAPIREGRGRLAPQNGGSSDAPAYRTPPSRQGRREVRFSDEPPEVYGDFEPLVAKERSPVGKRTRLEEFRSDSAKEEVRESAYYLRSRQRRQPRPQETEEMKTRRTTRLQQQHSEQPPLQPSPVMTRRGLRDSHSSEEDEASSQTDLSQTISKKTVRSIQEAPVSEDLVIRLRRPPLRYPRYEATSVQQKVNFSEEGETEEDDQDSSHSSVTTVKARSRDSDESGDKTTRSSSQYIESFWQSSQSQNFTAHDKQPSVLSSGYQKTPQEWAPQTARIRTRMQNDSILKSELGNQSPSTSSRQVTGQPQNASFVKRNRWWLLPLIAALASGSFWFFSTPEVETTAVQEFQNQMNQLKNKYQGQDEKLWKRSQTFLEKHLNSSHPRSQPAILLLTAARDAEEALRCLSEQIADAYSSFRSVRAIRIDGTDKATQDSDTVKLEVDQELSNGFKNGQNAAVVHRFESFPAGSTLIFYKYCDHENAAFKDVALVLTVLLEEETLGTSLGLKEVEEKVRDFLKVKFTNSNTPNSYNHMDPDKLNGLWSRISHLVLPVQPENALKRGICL
Assay [20] deals with Alpha-bungarotoxin (Bungarus multicinctus) (UniProt P60615). Nature of the assay: compounds binding labelled alpha-BTX control protein – biochemical, small-molecule microarray, Alexa647 label, 635/667 nm fluorescence, artefact control for SMM control protein annotation, profiling panel (AID 1117). The conditions noted are these: alpha-BTX-A647 binding fluorescence, higher = more signal.
Alpha-bungarotoxin (Bungarus multicinctus), sequence (P60615 whole entry, looked up): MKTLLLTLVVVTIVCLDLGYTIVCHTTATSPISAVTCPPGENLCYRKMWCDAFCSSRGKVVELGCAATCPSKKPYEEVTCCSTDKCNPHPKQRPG

The structures appear in SMILES notation. The source made the active and inactive calls.

Epidermal growth factor receptor (Homo sapiens), sequence (P00533 whole entry, looked up): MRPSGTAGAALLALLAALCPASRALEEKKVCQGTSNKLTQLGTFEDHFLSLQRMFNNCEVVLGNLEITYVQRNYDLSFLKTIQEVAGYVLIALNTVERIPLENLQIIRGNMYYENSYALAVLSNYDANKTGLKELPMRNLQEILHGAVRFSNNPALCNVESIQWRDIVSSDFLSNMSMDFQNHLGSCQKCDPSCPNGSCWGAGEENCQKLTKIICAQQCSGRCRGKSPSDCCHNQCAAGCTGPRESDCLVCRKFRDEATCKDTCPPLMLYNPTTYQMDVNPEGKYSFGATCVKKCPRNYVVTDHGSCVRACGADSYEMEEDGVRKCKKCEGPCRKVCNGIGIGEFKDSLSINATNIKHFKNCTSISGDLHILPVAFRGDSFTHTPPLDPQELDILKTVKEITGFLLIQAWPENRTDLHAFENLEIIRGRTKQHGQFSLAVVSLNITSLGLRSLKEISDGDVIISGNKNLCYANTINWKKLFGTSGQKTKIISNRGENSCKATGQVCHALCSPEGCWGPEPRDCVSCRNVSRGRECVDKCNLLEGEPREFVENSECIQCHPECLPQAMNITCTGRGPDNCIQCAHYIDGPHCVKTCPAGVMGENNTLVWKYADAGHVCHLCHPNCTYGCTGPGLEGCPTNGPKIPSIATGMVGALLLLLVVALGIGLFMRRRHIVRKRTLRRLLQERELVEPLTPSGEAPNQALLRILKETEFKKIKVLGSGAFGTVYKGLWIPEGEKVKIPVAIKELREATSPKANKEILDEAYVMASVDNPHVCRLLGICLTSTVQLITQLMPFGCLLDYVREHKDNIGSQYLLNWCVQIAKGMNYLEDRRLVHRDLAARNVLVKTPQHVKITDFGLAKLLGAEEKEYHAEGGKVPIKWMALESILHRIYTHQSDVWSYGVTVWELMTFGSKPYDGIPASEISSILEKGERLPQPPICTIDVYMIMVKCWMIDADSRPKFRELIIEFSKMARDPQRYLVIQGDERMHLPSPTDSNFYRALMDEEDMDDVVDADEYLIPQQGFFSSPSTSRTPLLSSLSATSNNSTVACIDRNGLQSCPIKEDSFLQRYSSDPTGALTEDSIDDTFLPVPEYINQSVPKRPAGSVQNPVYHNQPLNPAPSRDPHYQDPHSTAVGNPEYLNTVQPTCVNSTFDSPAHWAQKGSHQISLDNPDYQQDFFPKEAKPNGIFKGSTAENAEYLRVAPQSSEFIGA

Take `Cc1ccc(S[C@]2(C(=O)O)CC(=O)N(Cc3ccccc3)[C@@H]2c2ccc(CO)cc2I)cc1`: the composite z-score is 1.17 in assay [1]; -0.0401 in assay [2]; 0.894 in assay [3]; -0.406 in assay [5]; -0.0099 in assay [6]; -0.814 in assay [7]. Further, the composite z-score was -0.417 in assay [8]; -0.776 in assay [9]; 0.84 in assay [10]; 0.34 in [11]; -0.891 in assay [13]; -0.0405 in [14]. In addition, the composite z-score in [15] was -0.0584; in assay [16] it was -0.118; in assay [17], -0.206; in assay [18], -0.409; in assay [19], -0.192; in [20], 0.823. Besides, the z-score in [4] was -0.982 (inactive); in [12], -1.45.
As for `CC[C@@H](c1ccccc1)n1c(=O)n2n(c1=O)[C@H]1[C@H](O)[C@@H]3O[C@@H]3C(=NOCC(C)C)[C@H]1CC2`, the composite z-score is 0.315 in assay [1]; -0.187 in [2]; -0.532 in [3]; -0.0238 in [5]; 0.0344 in assay [6]; 0.143 in assay [7]. Also, the composite z-score in assay [8] is 0.227; in assay [9], 0.202; in [10] it was -0.0597; in assay [11], 0.284; in assay [13], 0.143; in [14], -0.0128. Moreover, the composite z-score was -0.178 in [15]; -0.12 in assay [16]; -0.14 in assay [17]; -0.407 in [18]; 0.107 in [19]; -0.088 in assay [20]. Also, the z-score in [4] is 1.26 (inactive); in [12], -2.11.
With `CCCNC(=O)[C@@H]1c2ccccc2C(=O)N(Cc2ccccc2Cl)[C@H]1c1ccc(CO)cc1`, the composite z-score was 1.67 in [1]; 0.989 in [2]; 0.846 in [3]; 0.619 in [5]; 1.28 in assay [6]; 0.192 in assay [7]. Further, the composite z-score in [8] amounted to 1.34; in assay [9], 0.649; in assay [10] it was 0.341; in [11], 1.22; in [13], 0.531; in assay [14], 0.936. For the same compound, the composite z-score in assay [15] is 0.375; in [16], -0.0203; in assay [17] it was -0.0769; in assay [18], 0.546; in assay [19], 0.598; in assay [20], 0.726. Besides, the z-score in assay [4] was -0.493 (inactive); in assay [12] it was -0.656.
On to `Cc1ccc(F)cc1S(=O)(=O)N[C@@H]1CCN(Cc2ccc(CC(C)C)cc2)C1`, for which the composite z-score was -0.242 in assay [1]; -0.389 in assay [2]; -0.24 in assay [3]; -0.253 in assay [5]; -1.12 in [6]; -0.397 in [7]. Further, the composite z-score in [8] is -0.301; in assay [9], -0.0911; in assay [10], 0.346; in [11] it was 0.135; in assay [13], -0.185; in assay [14], -0.793. Also, the composite z-score was -0.328 in [15]; -0.23 in [16]; -0.138 in [17]; -0.272 in assay [18]; 0.464 in assay [19]; 0.0331 in [20]. Besides, the z-score was 1.1 (inactive) in assay [4] and -3.88 in [12].
For `O=C1[C@H]2[C@H]3[C@H](O)[C@H](O)CC(=NOC[C@@H](O)COCc4ccco4)[C@H]3CC[C@H]2C(=O)N1c1cccc(Oc2ccccc2)c1`, the composite z-score is 0.846 in [1]; -0.317 in assay [2]; 0.166 in assay [3]; -0.86 in [5]; -0.686 in [6]; -0.249 in assay [7]. Also, the composite z-score is -0.65 in [8]; -0.547 in assay [9]; 0.624 in [10]; -0.496 in assay [11]; -1.1 in assay [13]; -0.876 in [14]. The composite z-score in [15] was -0.344; in [16] it was -0.0792; in assay [17], -0.138; in assay [18], -0.0671; in assay [19], 0.103; in [20], -0.572. Also, the z-score is -0.716 (inactive) in assay [4] and 0.126 in assay [12].
